High-throughput results (PubChem BioAssay)
D2 antagonist: antagonists of human D2 dopamine receptor; 2% of 340,000 active; HEK293 TREx D2 cells, calcium flux, dopamine EC80; inhibition, % at 10 µM; AID 485344; P14416; in the data active = inhibition above about 30%; inactive = below that, where a call was filed
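HEK293 T-REx D2 cells, tet-induced, calcium dye no-wash. Cpd pintool add, 180 s kinetic, then EC80 DA, 180 s kinetic. Ca flux read.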
D2 PAM-1: positive allosteric modulators of human D2 dopamine receptor. DiscoveRx D2 beta-arrestin cells, luminescence, 90 min; 100% = 57 uM dopamine signal. P14416. AID 624464. 0.23% of 360,000 active. potentiation, % (concentration not given with the values); in the data active = potentiation above about 50%; inconclusive = mostly about 30% to 49%
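D2 cells co-treated with compound plus 50 nM dopamine (EC20) for 90 min at 37 deg C to detect potentiation. Beta-arrestin recruitment was read as enzyme-fragment luminescence after 1 h at ambient temperature. Full response was set by 57 uM dopamine.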
D2 PAM-2: positive allosteric modulators of human D2 dopamine receptor; HEK293 T-REx D2, calcium flux, EC20 dopamine potentiation; potentiation, % at 10 µM; 0.34% of 340,000 active;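 active = potentiation over 3 SD above the plate norm, cut at about 30% in these data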
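Potentiation of an EC20 dopamine calcium response measured kinetically over 180 s, after a preceding 180 s compound-only read flagging agonists. Cells: inducible Hek293 Trex D2 line, 4000/well, cultured overnight at 30 C before dye loading.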
D2 ag-1: human D2 receptor agonism in beta-arrestin assay; P14416; DiscoveRx PathHunter D2 beta-arrestin, luminescence, 90 min; 100% = 57 uM dopamine signal; activation, % (concentration not given with the values); 0.084% of 360,000 active; AID 624465; in the data active = activation above about 40%; inconclusive = between about 15% and that limit
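DiscoveRx PathHunter D2 beta-arrestin cells (2,100/well) attached overnight, then compound-stimulated 90 min at 37 C in HBSS/10 mM HEPES/0.1% Tween-20 buffer; beta-galactosidase complementation read by luminescence after 1 h at ambient temperature. Dopamine 57 uM final (EC100) as control.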
Apoferritin bind: binds horse apoferritin like a general anesthetic. P02791. apoferritin/1-aminoanthracene competitive binding, fluorescence. Potency, µM (series often up to 77.5 µM), most hits filed as inhibitors. 0.074% of 350,000 active; active = well fitted inhibition curve with a large enough effect; inconclusive = small, poorly fitted or top-dose-only effect; inactive = no such curve, though single readings can be large or run the other way; note: nearly all actives have a fitted effect of over 20% in size
Target sequence (P02791 2-175 limits assumed): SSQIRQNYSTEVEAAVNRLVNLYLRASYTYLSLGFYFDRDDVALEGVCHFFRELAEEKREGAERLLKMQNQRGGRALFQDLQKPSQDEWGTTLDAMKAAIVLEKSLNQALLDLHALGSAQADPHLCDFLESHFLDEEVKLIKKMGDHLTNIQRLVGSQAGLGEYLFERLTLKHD
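Probe: 1-aminoanthracene (50% saturated, PBS). Protein: horse-spleen apoferritin, 10 uM. Incubation: 10 min, room temperature. Detection: 380 nm excitation, 535 nm emission. Analysis: normalized response, four-parameter Hill.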
D2 ag-2: activates the human D2 dopamine receptor; HEK293 T-REx D2 cells, calcium flux agonist mode; activation, % at 2 µM; 0.53% of 340,000 active; AID 485358;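 active = activation over 3 SD above normal in the single-dose calcium agonist read, cut at about 30% in these data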
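Tetracycline-induced HEK293 T-REx cells with force-coupled D2 receptor, plated overnight at 30 C, loaded with no-wash calcium dye. After a 10 s baseline, compound was pin-added and calcium flux read kinetically for 180 s; calcium rises flagged agonists.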
Hits are given with their value; . = inactive; ? = inconclusive; / = not tested or not shown. In the library only some 2.5% were active in any assay of this set; here they are far more common.

SMILES	D2 antagonist	D2 PAM-1	D2 PAM-2	D2 ag-1	Apoferritin bind	D2 ag-2
COc1ccc(C(=O)NCCc2cnc[nH]2)cc1OC	34.9	.	.	.	.	.
CC1CN(S(=O)(=O)c2ccc(F)cc2)CN1C(=O)N1CCOCC1 (stereo unspecified)	.	.	.	.	.	.
CCCCC1=CC2=C(c3ccco3)C(=O)C(C)(OC(=O)c3ccc(OC)cc3)C(=O)C2=CN1Cc1ccc2c(c1)OCO2 (stereo unspecified)	33.2	.	.	.	.	.
CCCCn1cnc2c(=S)nc(N)[nH]c21	.	.	.	.	.	.
O=C(Nn1cnnc1)c1ccc(F)c(S(=O)(=O)N2CCCCC2)c1	.	.	.	.	.	.
Clc1ccc(-n2cccc2CN2CCc3c([nH]c4ccccc34)C2c2ccccn2)nc1 (stereo unspecified)	.	.	.	.	.	.
CCn1cc(S(=O)(=O)N2CCN(Cc3cccc(Cl)c3)CC2)cn1	33.5	.	.	.	.	.
Cc1ccc(-c2nc(CSCC(=O)N3CCN(c4ccccn4)CC3)c(C)o2)cc1	.	.	.	.	.	37
Cc1cc(NC(=O)c2c(F)cccc2Cl)no1	.	.	31	.	.	.
COc1ccccc1N/N=C1\COC(C)(C)CC1=O	.	.	.	.	.	.
c1ccc(-c2csc3ncnc(N4CCN(Cc5ccc6c(c5)OCO6)CC4)c23)cc1	.	.	.	.	.	.
O=C(c1cncc(Br)c1)N1CCN(S(=O)(=O)c2ccccc2)CC1	.	.	.	.	.	.
Cc1cccc(C(=O)Nc2ccc(O)c3c(=O)cc(-c4ccccc4Cl)oc23)c1	31	.	.	.	?	.
COc1cccc(OCCNCc2ccccc2)c1	41	.	.	.	.	.
COc1ccccc1CN1CC(C(=O)N2CCN(c3ccc(F)cc3)CC2)CC1=O (stereo unspecified)	.	.	32	.	.	.
Cc1ccc(-c2nnc(NCc3nc4ccccc4[nH]3)c3ccccc23)cc1S(=O)(=O)N1CCCCC1	.	.	.	.	.	.
Cc1noc(C)c1COc1cccc(C(=O)N(C)Cc2nc3ccccc3c(=O)[nH]2)c1	.	.	.	.	/	.
O=C(c1cc2c(s1)CCCC2)N1CCN(Cc2ccc3c(c2)OCO3)CC1	75	.	.	.	.	.
CCCCn1c(N)nc2ccccc21	31	.	.	.	.	.
CN(CC(=O)NC(=O)NCc1ccccc1)CC(=O)Nc1ccc(Cl)c(C(F)(F)F)c1	35.2	.	.	.	/	.
O=c1oc(-c2ccc(F)cc2)nc2ccsc12	.	.	.	.	.	.
Cc1nn(-c2ccccc2)c(C)c1/C=C/C(=O)OCC(=O)Nc1ncc(Cl)cc1Cl	.	.	.	.	.	.
Cn1c(N2CCOCC2)c(/C=N/OC(=O)c2cccnc2Cl)c2ccccc21	.	.	.	.	.	.
O=C1CC(c2nc(-c3ccccc3)no2)CN1c1ccc2c(c1)OCCO2 (stereo unspecified)	/	/	.	/	.	.
COc1cc(C)nc(NCc2ccccc2)n1	.	.	.	.	.	.
SMILES	D2 antagonist	D2 PAM-1	D2 PAM-2	D2 ag-1	Apoferritin bind	D2 ag-2
COCCNCCCOc1ccc(Br)cc1Cl	33	.	.	.	.	.
Cc1ccc(C(=O)O/N=C/c2c(Cl)n(C)c3ccccc23)cc1	.	.	.	.	.	.
CCOc1ccc(C(C)=O)cc1CN1C(=O)c2ccccc2S1(=O)=O	34.0	.	.	.	.	.
CC(=O)c1cccc(NC(=O)c2ccc(C)c(S(=O)(=O)N3CCOCC3)c2)c1	50	.	.	.	.	.
CCOC(=O)CSc1nc(C)nc2c1sc1nc(C)c(C(C)=O)c(-c3ccc(OC)cc3)c12	39.6	.	.	.	.	.
COc1ccc(C(CCN2CCCC(C)C2)c2c(OC)cc(OC)c3c2OC(=O)CC3c2cc(OC)c(OC)c(OC)c2)cc1 (stereo unspecified)	52	.	.	.	.	.
CC(=O)Oc1ccc2c(c1)Oc1cc(OC(C)=O)ccc1C21OC(=O)c2ccccc21	84	?	.	.	.	165
O=C(CSc1nnnn1-c1ccccc1)NC(=O)Nc1ccc2c(c1)OCCO2	.	.	.	.	?	.
CC12CCC(C(=O)N(CCCCN3CCN(Cc4ccccc4)CC3)C1=O)C2(C)C (stereo unspecified)	/	.	.	.	.	/
COc1ccccc1N1CCN(CCN(C(=O)c2ccc(F)cc2)c2ccccn2)CC1	61	.	.	.	/	.
